The source made the active and inactive calls. The calls were made as follows: active = hit-call score of the fitted dose curve at least 0.9, where 1 is the maximum; inactive = score below 0.9.
experiment: IUF_NPC2b_neuronal_migration_120hr: Leibniz Research Institute for Environmental Medicine (IUF) 120-hour Neural Progenitor Cell Migration Assay for Neuron Migration (NPC2b) (AID 2284300)
Procedure: IUF_NPC2-5 is a cell-based, multiplexed assay that uses hNPC, a human primary neural progenitor cells, with measurements taken at 72 or 120 hours after chemical dosing in a 96-well plate. Human neural progenitor cells (hNPC) are generated from human fetal brain cortex at gestational week (GW) 16-19. In the neural progenitor cell migration and differentiation assay (NPC2-5), hNPCs grown as spheres are plated on an extracellular matrix and migrate and differentiate out of the sphere core. The processes radial glia migration, neuronal and oligodendrocyte migration as well as neuronal differentiation, neuronal morphology and oligodendrocyte differentiation are studied using automated phase contrast imaging and automated fluorescence imaging in combination with high content image analysis. In parallel, the cell viability is assessed using an alamar blue viability assay and the cytotoxicity using a lactate dehydrogenase dependent membrane integrity assay.IUF_NPC2b_neuronal_migration_120hr is one of 12 assay components measured from the IUF_NPC2-5 assay. Neuronal migration distance at 120 hr is the mean distance of all neurons from the edge of the sphere core to each individual neuron (see IUF_NPC3_neuronal_differentiation_120hr). Neuronal migration is normalized to radial glia migration distance at 120 hr.Data from the IUF_NPC2b_neuronal_migration_120hr component was analyzed at the endpoint IUF_NPC2b_neuronal_migration_120hr in the positive analysis fitting direction relative to DMSO as the negative control and baseline of activity. Using a type of migration reporter, gain or loss-of-signal activity can be used to understand developmental effects.
Culture protocol: After the cell expansion period the cells are cultured for up to four weeks in which they are passaged every week as described in 3.6. Between one to three days after passaging spheres at a size of 0.3 mm are picked for the test method. For the assessment of neural progenitor cell migration and differentiation, the spheres are plated on poly-D-lysine/laminin coated 96-well flat bottom plates in differentiation medium (N2) to initiate migration and differentiation. Thereby one 0.3 mm big sphere is plated in the middle of a well. The differentiation medium consists of DMEM and Ham's F12 at a ratio of 3 to 1 supplemented with 1% N2 and 1% penicillin and streptomycin. Within 5 days NPCs radially migrate out of the sphere core and differentiate into radial glia cells (nestin positive), neurons (TUBB3 positive), oligodendrocytes (O4 positive) and astrocytes (GFAP positive). Cultivation during the test method is performed at 37C and 5% CO2 at a ph of 7.2-7.6.Exposure: 0.3 mm big hNPC are plated in the already prepared test conditions. Exposure starts at day 0 of differentiation and is continued over five days of differentiation until the experiment is terminated. Cells are fed with fresh medium at day 3 of differentiation. Therefore, half of the test condition solution (e.g. solvent control or compound dilution) is replaced by freshly prepared test condition solution.Test Method: Migration distance and cytotoxicity is determined after 72 hours based on brightfield images of each well. The assay is terminated by the assessment of cell viability and cytotoxicity as well as cell fixation after 120 h. Immunocytochemistry is performed for Hoechst positive nuclei, TUBB3 positive neurons and O4 positive oligodendrocytes. On the ICC images, migration after 120 hours, neuronal and oligodendrocyte number, neuronal morphology and neuron/oligodendrocyte specific migration is assessed. immunocytochemical staining (ICC) generates an image for each sphere. The plates are scanned using an automated high content imaging device and all nuclei and their positions are determined automatically based on their intensity and size. Images are imported to the Omnisphero software to run the image analysis that measures the following endpoints. […]

Compound	outcome	AC50
CC1(c2ccc(Oc3ccccc3)cc2)OC(=O)N(Nc2ccccc2)C1=O (stereo not drawn)	inactive	–
CC(C)N(C(=O)COc1nnc(C(F)(F)F)s1)c1ccc(F)cc1	inactive	–
O=C(O)C(F)(F)C(F)(F)C(F)(F)C(F)(F)C(F)(F)C(F)(F)C(F)(F)F	inactive	–
CC[C@H](C)[C@H]1O[C@]2(C=C[C@@H]1C)C[C@@H]1C[C@@H](C/C=C(\C)[C@@H](O[C@H]3C[C@H](OC)[C@@H](O[C@H]4C[C@H](OC)[C@@H](O)[C@H](C)O4)[C@H](C)O3)[C@@H](C)/C=C/C=C3\CO[C@@H]4[C@H](O)C(C)=C[C@@H](C(=O)O1)[C@]34O)O2 (tested in a mixture with another compound)	inactive	–
COP(=O)(OC)OC=C(Cl)Cl	–	53.3 µM (active)
O=[N+]([O-])/N=C1\NCCN1Cc1ccc(Cl)nc1	inactive	–
CC1(C)C(C=C(Cl)Cl)C1C(=O)OC(C#N)c1ccc(F)c(Oc2ccccc2)c1 (stereo not drawn)	inactive	–
CCC(C)(C)C(=O)OC1=C(c2ccc(Cl)cc2Cl)C(=O)OC12CCCCC2	inactive	–
O=S1OCC2C(CO1)C1(Cl)C(Cl)=C(Cl)C2(Cl)C1(Cl)Cl (stereo not drawn)	inactive	–
O=S(=O)(O)C(F)(F)C(F)(F)C(F)(F)C(F)(F)C(F)(F)C(F)(F)C(F)(F)C(F)(F)F	inactive	–
CNC(=O)CSP(=S)(OC)OC	inactive	–
COP(=S)(OC)Oc1ccc([N+](=O)[O-])cc1	inactive	–
O=C(O)COc1ccc(Cl)cc1Cl	inactive	–

Source: PubChem BioAssay (EPA / NIEHS)
